From PubChem BioAssay (NCATS) come the findings set out here.

Records with an inconclusive call do not appear. The list shows a part of the results. Calls of active or inactive are those of the source. Unless noted, calls come from the whole dose curve; as a rule, active = well fitted curve in the direction sought with a large enough effect; inconclusive = small, poorly fitted or top-dose-only effect, or another doubt; inactive = no such curve, though single readings can be large; an effect the other way counts as inactive or inconclusive.

The target of test [1] is Peroxisome proliferator-activated receptor gamma (Homo sapiens) (UniProt P37231). Description: qHTS assay for small molecule antagonists of peroxisome proliferator-activated receptor gamma signaling (AID 588537; active = well fitted inhibition curve with a large enough effect in the signal ratio, with a control signal flat, not every such curve was filed as active; the % refers to the signal ratio; note: potency is the fitted concentration of half-maximal effect). The method in brief: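 HEK293 cells, PPAR-gamma-UAS-bla, 3000/well. Pre-incubation 6-6.5 h, 37 C. Compound titration with rosiglitazone 50 nM final, 16 h. CCF4 dye, 2 h RT, dual-emission fluorescence.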
For orientation: In qHTS, concentration-response curves come from the screen itself.

Test [2] is described as follows: qHTS assay for small molecule agonists of retinoid X receptor alpha signaling (AID 588544). The note with it: HEK293T RXRa-UAS-bla, beta-lactamase reporter, 18 h; 530 nm emission.
Test [3] in a line: qHTS assay for small molecule agonists of the antioxidant response element (ARE) signaling pathway (AID 651741; active = well fitted activation curve with a large enough effect in the signal ratio; the % refers to the signal ratio; note: potency is the fitted concentration of half-maximal effect; for activation: % of control where 0% means no effect). In outline:
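Beta-lactamase reporter expression driven by the antioxidant response element in HepG2 cells was detected by fluorescence with LiveBLAzer B/G FRET substrate (2 h, room temperature) following 16 h compound treatment at 37 C.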

The target of test [4] is Thyroid hormone receptor beta (Homo sapiens) (UniProt P10828). Briefly: qHTS assay for small molecule antagonists of thyroid hormone receptor beta signaling (AID 588547; active = well fitted inhibition curve with a large enough effect in the signal ratio, with a control signal flat, not every such curve was filed as active; the % refers to the signal ratio;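 note: cells stimulated with 0.4 nM T3 agonist during compound exposure; series mostly up to about 77 µM; % is set by controls: 0 for no effect and ±100 for the full control effect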). The note with it: TR-UAS-bla HEK293, beta-lactamase ratio, antagonist mode, 18 h. In outline: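 TR-UAS-bla GripTite HEK293 cells in 2% charcoal/dextran FBS medium were preincubated 4 h at 37 C, given compound (0.59 nM to 92 uM) plus 0.4 nM T3 (final) for 18 h, then CCF4 for 2 h at RT; Hill fit gave IC50.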

Test [5] deals with Peroxisome proliferator-activated receptor gamma (Homo sapiens) (UniProt P37231). Description: qHTS assay for small molecule agonists of peroxisome proliferator-activated receptor gamma signaling (AID 588536; active = well fitted curve in the direction sought with a large enough effect in the signal ratio, with a control signal flat, not every such curve was filed as active; the % refers to the signal ratio;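 note: 0% = DMSO basal wells and 100% = rosiglitazone at 2 µM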). The method in brief: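 This is an agonist-mode beta-lactamase reporter assay in HEK293 PPAR-gamma-UAS-bla cells with 1% charcoal/dextran FBS. Compound titrations ran 16 h at 37 C before CCF4 detection. EC50 and efficacy are Hill fits scaled to 2 uM rosiglitazone (100%) and DMSO basal.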

Test [6] has as its target Vitamin D3 receptor (Homo sapiens) (UniProt P11473). Description: qHTS for Inhibitors of the vitamin D receptor (VDR): Hit Validation in Primary Screen (AID 602199). Note: potency is the fitted concentration of half-maximal effect. The conditions noted are these: VDR-coactivator inhibition assay, qHTS confirmation. In outline:
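Fluorescence polarization assay of VDR binding to Alexa 647-labelled SRC2-3 coactivator peptide: 800nM VDR with 5uM LG19078 agonist, compounds, 2 h at room temperature, read Ex 620 nm/Em 688 nm.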

Test [7] shares this target. Description: qHTS for Inhibitors of the vitamin D receptor (VDR): Hit Validation using a Fluorescein Assay (AID 602200). Note: potency is the fitted concentration of half-maximal effect. The conditions noted are these: VDR-coactivator binding, fluorescein fluorescence polarization. In outline: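 Fluorescence polarization (Ex 495 nm/Em 520 nm) read after 2 h at room temperature, reporting disruption of binding between 1.5 uM VDR-LBD, liganded by 5 uM LG19078, and 5 nM fluorescein-labelled SRC2-3 coactivator peptide (final concentrations).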

Test [8] can be described thus: qHTS for Inhibitors of the vitamin D receptor (VDR): Hit Validation using a Texas Red Assay (AID 602201). Note: potency is the fitted concentration of half-maximal effect. The method in brief: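 Fluorescence polarization (Ex 595/Em 615 nm) of Texas Red (7 nM) with 1.5 uM VDR-LBD and LG19078 (final concentrations). Compounds were incubated for 2 hours at room temperature.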
Test [9] has as its target Vitamin D3 receptor (Homo sapiens) (UniProt P11473). Briefly: qHTS for Inhibitors of the vitamin D receptor (VDR): Hit Validation using a Beta-Lactamase Assay (AID 602202). Note: % is set by controls: 0 for no effect and ±100 for the full control effect. The method in brief: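 Stably transfected HEK293 cells express a VDR–GAL4 DNA-binding-domain fusion driving a UAS beta-lactamase reporter, stimulated by agonist LG190178. Compounds were added 4 h after plating and incubated 18 h. A FRET beta-lactam substrate was then added for 2 h and cleaved substrate emission read at 447 nm.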

Chain of Thyroid hormone receptor beta (Homo sapiens) (P10828 whole entry, looked up): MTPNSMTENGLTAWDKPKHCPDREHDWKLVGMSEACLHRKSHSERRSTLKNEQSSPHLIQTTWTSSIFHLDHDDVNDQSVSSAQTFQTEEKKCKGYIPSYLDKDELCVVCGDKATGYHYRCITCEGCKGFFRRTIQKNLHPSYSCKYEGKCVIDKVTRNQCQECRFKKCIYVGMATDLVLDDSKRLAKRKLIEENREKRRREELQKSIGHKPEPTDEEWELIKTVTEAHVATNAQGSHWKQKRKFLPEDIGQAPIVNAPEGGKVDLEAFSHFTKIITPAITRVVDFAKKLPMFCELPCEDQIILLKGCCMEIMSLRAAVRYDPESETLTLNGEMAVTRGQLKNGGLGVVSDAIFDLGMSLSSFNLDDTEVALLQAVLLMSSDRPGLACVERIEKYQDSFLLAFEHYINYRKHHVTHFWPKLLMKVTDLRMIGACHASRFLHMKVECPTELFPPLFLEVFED
Chain of Vitamin D3 receptor (Homo sapiens) (P11473 whole entry, looked up, the tested form may be a part): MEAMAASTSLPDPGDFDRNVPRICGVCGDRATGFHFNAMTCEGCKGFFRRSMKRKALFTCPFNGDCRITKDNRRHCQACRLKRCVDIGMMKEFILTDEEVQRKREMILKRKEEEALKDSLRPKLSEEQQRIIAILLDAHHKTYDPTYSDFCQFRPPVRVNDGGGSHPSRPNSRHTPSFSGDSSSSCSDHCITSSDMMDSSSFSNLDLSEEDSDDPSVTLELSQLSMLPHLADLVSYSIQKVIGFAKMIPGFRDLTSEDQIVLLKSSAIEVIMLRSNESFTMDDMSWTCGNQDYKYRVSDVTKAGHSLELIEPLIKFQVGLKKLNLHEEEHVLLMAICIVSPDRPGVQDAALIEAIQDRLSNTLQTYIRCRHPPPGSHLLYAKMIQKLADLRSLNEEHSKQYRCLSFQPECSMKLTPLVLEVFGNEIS
Chain of Peroxisome proliferator-activated receptor gamma (Homo sapiens) (P37231 whole entry, looked up): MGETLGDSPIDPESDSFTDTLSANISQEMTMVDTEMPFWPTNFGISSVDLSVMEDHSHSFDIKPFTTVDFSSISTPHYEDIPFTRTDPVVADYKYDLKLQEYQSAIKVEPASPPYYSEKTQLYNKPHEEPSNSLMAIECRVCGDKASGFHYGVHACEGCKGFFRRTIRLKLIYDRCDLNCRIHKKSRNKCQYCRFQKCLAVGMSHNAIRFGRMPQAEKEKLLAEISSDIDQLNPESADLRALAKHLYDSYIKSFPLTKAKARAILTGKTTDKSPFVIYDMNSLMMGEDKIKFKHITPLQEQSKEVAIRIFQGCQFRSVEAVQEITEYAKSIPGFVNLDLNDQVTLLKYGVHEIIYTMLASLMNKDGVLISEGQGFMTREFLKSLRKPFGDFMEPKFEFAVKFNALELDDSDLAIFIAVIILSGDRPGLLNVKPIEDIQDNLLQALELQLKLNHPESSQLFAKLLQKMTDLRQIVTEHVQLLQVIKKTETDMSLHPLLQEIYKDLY

For the compound `O=C=NC1CCC(CC2CCC(N=C=O)CC2)CC1` (configuration not stated), the Potency entry in test [1] and in test [3] was “inactive” in each case. Also, the max response in [2] was -11%.

`Oc1ccc(Nc2ccccc2)cc1`: the activity change % (negative = inhibition) in test [4] is -3.3% (inactive).

`C[C@]12CC[C@@H]3c4ccc(O)cc4CC[C@H]3[C@@H]1CC[C@H]2O`: the compound was classed as inactive in test [5]. Besides, the activity change % (negative = inhibition) in test [4] was -9.59% (inactive). For the same compound, the Potency result in test [3] is “inactive”.

As to `C=CCOc1nc(OCC=C)nc(OCC=C)n1`, in test [2], the max response was -0.634%. In [4], the activity change % (negative = inhibition) is 11.9% (inactive).

For the compound `C=CCCCCCCCCCC`, the call in [5] was inactive. Moreover, in test [2], the max response was -13.8%. Moreover, the Potency entry in test [3] was “inactive”.

Take `CCCCC(CC)CN1C(=O)C2C3C=CC(C3)C2C1=O` (configuration not stated): the outcome in [5] was inactive. For the same compound, the Potency entry in test [1] is “inactive”. The activity change % (negative = inhibition) in test [4] is 4.69% (inactive).

For `CCCCCCCC/C=C\CCCCCCCC(=O)OC`, in test [1], the Potency result was “inactive”. In test [2], the max response is -13.4%.

Turning to `CC1=CC(=O)CC(C)(C)C1`, in test [1], the Potency entry is “inactive”. Also, in test [2], the max response is -20.2%. Besides, the activity change % (negative = inhibition) in test [4] was 1.58% (inactive).

`COc1cc(Cl)c(OC)cc1N`: in test [5], the call was inactive. In addition, the Potency result in [1] was “inactive”. Besides, the max response in test [2] was -3.24%.

`Cc1ccc2c(c1)C(=O)OC2=O`: the outcome in [5] was inactive. The max response in [2] was -13.4%. Further, in test [4], the activity change % (negative = inhibition) was -5.6% (inactive).

For the compound `CCCCCCCCCCCCCCN(C)C`, the compound was called inactive in [5]. Further, the max response in test [2] was -17%. The Potency result in [3] was “inactive”.

With `COC(=O)c1ccc(I)cc1S(=O)(=O)NC(=O)Nc1nc(C)nc(OC)n1`, the Potency result in test [1] and in test [3] was “inactive” in each case. Also, the max response in [2] is -6.12%. Also, in test [4], the activity change % (negative = inhibition) is -17% (inactive).

Consider `CCOCCOCCOC(C)=O`, for which the result in [5] was inactive. For the same compound, the max response in [2] was 0.881%. Further, the activity change % (negative = inhibition) in test [4] was 14% (inactive). Also, the Potency entry in test [3] was “inactive”.

On to `CCCCCCCCCCCCN`, for which the compound was called inactive in test [5]. In addition, the max response in test [2] is 7.66%. Further, in test [3], the Potency entry is “inactive”.

Take `O=C(O)CCCCCCC(=O)O`: the call in test [5] was inactive. Moreover, the Potency result in [1] is “inactive”. For the same compound, in test [2], the max response amounted to 5.03%.

On to `CCCCC(CC)COC(C)=O` (configuration not stated), for which the compound was called inactive in [5]. In addition, the Potency result in test [1] and in [3] was “inactive” throughout. Moreover, the max response in test [2] is -20.2%.

Turning to `COCCOCCOCCO`, the max response in [2] was -11.8%.

`C=C(C)C(=O)OCCOCCOCCOC(=O)C(=C)C`: the call in [5] was inactive. The max response in test [2] was found to be 1.13%. Moreover, in [4], the activity change % (negative = inhibition) is -12.3% (inactive).

`CC(C)CC(C)(O)C#CC(C)(O)CC(C)C` (configuration not stated): in test [5], the result was inactive. In addition, the Potency result in test [1] and in [3] was “inactive” each time. In test [2], the max response came to 10.7%. Also, the activity change % (negative = inhibition) in test [4] is 20.8% (inactive).

On to `CCNc1nc(NC(C)CC)nc(OC)n1` (configuration not stated), for which the compound was classed as inactive in test [5]. The max response in test [2] is -13.5%. In test [3], the Potency result was “inactive”.

Take `CC(C)CCCCCCCCCCCCCCC(=O)O`: the outcome in test [5] was inactive. Moreover, the max response in test [2] is -6.99%.

As to `CCOC(=O)C(C)Oc1ccc(Oc2nc3ccc(Cl)cc3o2)cc1` (configuration not stated), the Potency entry in [1] is “inactive”. Also, the max response in [2] is 11.3%.

On to `COC(=O)c1ccc(CNS(C)(=O)=O)cc1S(=O)(=O)NC(=O)Nc1nc(OC)cc(OC)n1`, for which the Potency result in test [1] is “inactive”. The max response in test [2] came to 10.6%.

Take `O=C(O)c1cc(O)c2ccccc2c1O`: the Potency in [3] was 7.7 µM (active).

For the compound `CCCCCCCCCCCCCCC`, in [4], the activity change % (negative = inhibition) is 5.8% (inactive).

As to `CCCCCCCC/C=C\CCCCCCCCO`, in test [5], the result was inactive. For the same compound, the Potency entry in test [1] and in [3] was “inactive” in each case. Also, in [2], the max response is -18.5%. For the same compound, the activity change % (negative = inhibition) in test [4] is -5.71% (inactive).

In the case of `O=[N+]([O-])c1ccc(O)cc1C(F)(F)F`, the Potency result in [1] is “inactive”. The Potency in test [3] is 34.4 µM (active).

Consider `CC(C)(N=C=O)c1cccc(C(C)(C)N=C=O)c1`, for which the Potency result in [1] and in [3] was “inactive” throughout. Moreover, the max response in [2] came to 8.92%. Also, the activity change % (negative = inhibition) in test [4] was -9.67% (inactive).

For the compound `C=C(C)C(=O)OCC(CC)(COC(=O)C(=C)C)COC(=O)C(=C)C`, the call in [5] was inactive. The Potency entry in test [1] and in test [3] was “inactive” throughout. Also, the max response in test [2] is -12.4%.

`C=CC(=O)OCCOc1ccccc1`: the result in [5] was inactive.

`CCCCC(CC)COC(=O)CS` (configuration not stated): the max response in test [2] was -9.7%. The activity change % (negative = inhibition) in test [4] is 1.03% (inactive).

In the case of `CC[C@H]1O[C@]2(CC[C@@H]1C)C[C@@H]1C[C@@H](C/C=C(\C)C[C@@H](C)/C=C/C=C3CO[C@@H]4[C@H](O)C(C)=C[C@@H](C(=O)O1)[C@]34O)O2`, the Potency in [1] is 22.4 µM (active).

Consider `CCN(Cc1c(F)cccc1Cl)c1c([N+](=O)[O-])cc(C(F)(F)F)cc1[N+](=O)[O-]`, for which, in test [1], the Potency result was “inactive”. Moreover, the activity change % (negative = inhibition) in test [4] is -17.5% (inactive).

Take `S=C([S-])NCCNC(=S)[S-].S=C([S-])NCCNC(=S)[S-].[Mn+2].[Zn+2]`: the outcome in [5] was inactive.

As to `O=C(Nc1nc(-c2ccncc2)cs1)C1COc2ccccc2O1` (configuration not stated), the results for the Potency in test [6], in test [7] and in test [8] were 2.82 µM (active), 3.16 µM (active) and 7.08 µM (active), respectively. For the same compound, in [9], the Potency result is “inactive”.

Turning to `COc1ccc(OCc2nnc3n2N=C(c2ccccc2)C(CC(=O)O)S3)cc1` (configuration not stated), the figures for the Potency in test [6], in [7] and in test [8] were 1.58 µM (active), 1.12 µM (active) and 3.16 µM (active), respectively. In test [9], the Potency result is “inactive”.
